Data from the supplement of paper PMC10849652.
Of roughly 7,900 targets only a part is listed; those with a hit were picked by preference. About 0.6% of all pairs of compound and target were hits. Unmarked numbers belong to inactive results.

Key:
Test in all cases: log2 fold change, soluble protein after heating vs DMSO (PISA); higher = thermal stabilisation; K562 cells, 10 uM, 30 min; active = over 0.2 and 3.5 SD of the protein, either way, in both replicates (recomputed)
erlotinib = compound: C#Cc1cccc(Nc2ncnc3cc(OCCOC)c(OCCOC)cc23)c1 [erlotinib]
Summary of the method: (§1)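 Values are thermal stability changes relative to control samples and are taken from duplicates. They are stated as log2 fold changes. Before quantification by TMTpro 16plex LC-MS/MS with equalised channel sums, K562 cells at 2×10^6 cells/mL were treated with 10 μM compound for 30 min, heated in aliquots for 3 min across 48°C-58°C, pooled, extracted in PBS with 0.5% NP-40 at 4°C, and centrifuged at 21,000xg for 90 min to give the soluble supernatant.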

[1] = compound: C/C(=N\NC(=O)C1=CC(=CC=C1)S(=O)(=O)N2CCOCC2)/C3=C(C=CC(=C3)Cl)O
Summary of the method: as §1

[2] = compound: C1=CC(=C(C=C1Cl)C2=NC3=NC=CN=C3C(=N2)NC4=CC=NC=C4)F
Summary of the method: as §1

[3] = compound: C1=CC(=CC=C1C2=NC3=C(N2)C=C(C=C3)C(=O)N)OC4=CC=C(C=C4)Cl
Summary of the method: as §1

[4] = compound: C1=CC2=C(C=CC(=C2)/C=C\3/C(=O)NC(=NCC4=CC=CS4)S3)N=C1
Summary of the method: as §1

[5] = compound: C1=CC2=NC=CN=C2C=C1/C=C/3\C(=O)NC(=O)S3
Summary of the method: as §1

[6] = compound: C1=CC=C(C=C1)C2=NC(=C(N2)C3=CC=NC=C3)C4=CC(=C(C=C4)Cl)O
Summary of the method: as §1

[7] = compound: C1=CC=C2C(=C1)C3=NNC4=CC=CC(=C43)C2=O
Summary of the method: as §1

[8] = compound: C1CCN(C1)C(=O)NC2=CC=CC(=C2)NC3=NC=C(C(=N3)NCCC4=CN=CN4)Br
Summary of the method: as §1

[9] = compound: C1CN(CCC1(CC2=CC=C(C=C2)Cl)N)C3=NC=NC4=C3C=CN4
Summary of the method: as §1

IRAK-1-4 Inhibitor I = compound: C1COCCN1CCN2C3=CC=CC=C3N=C2NC(=O)C4=CC(=CC=C4)[N+](=O)[O-] [IRAK-1-4 Inhibitor I]
Summary of the method: as §1

ibrutinib = compound: C=CC(=O)N1CCC[C@@H](n2nc(-c3ccc(Oc4ccccc4)cc3)c3c(N)ncnc32)C1 [ibrutinib]
Summary of the method: as §1

[10] = compound: CC(=O)c1cnc2ccc(-c3cc(Cl)c(O)c(Cl)c3)nc2c1N[C@H]1CC[C@H](CN(C)C)CC1
Summary of the method: as §1

ralimetinib = compound: CC(C)(C)Cn1c(N)nc2ccc(-c3[nH]c(C(C)(C)C)nc3-c3ccc(F)cc3)nc21 [ralimetinib]
Summary of the method: as §1

[11] = compound: CC(C)(O)CC(=O)NCCn1ccc2ncnc(Nc3ccc(Oc4cccc(C(F)(F)F)c4)c(Cl)c3)c21
Summary of the method: as §1

[12] = compound: CC(C)C1=C2N=C(C=C(N2N=C1)NCC3=CC=CC=C3)NCCCCCCN
Summary of the method: as §1

[13] = compound: CC(C)C[C@@H](C=O)NC(=O)[C@H](CC(C)C)NC(=O)[C@H](CC(C)C)NC(=O)OCc1ccccc1
Summary of the method: as §1

pinometostat = compound: CC(C)N(C[C@H]1O[C@@H](n2cnc3c(N)ncnc32)[C@H](O)[C@@H]1O)[C@H]1C[C@@H](CCc2nc3cc(C(C)(C)C)ccc3[nH]2)C1 [pinometostat]
Summary of the method: as §1

[14] = compound: CC1=C(C(CC(=O)N1)C2=CC=C(C=C2)C(F)(F)F)C(=O)NC3=C(C=C4C(=C3)C=NN4)F
Summary of the method: as §1

[15] = compound: CC1=C(C2=C(C=C1)C(=O)C3=CC=CC=C3N2CCCN)C
Summary of the method: as §1

Chain of UniProt P35670 (P35670 whole entry, looked up): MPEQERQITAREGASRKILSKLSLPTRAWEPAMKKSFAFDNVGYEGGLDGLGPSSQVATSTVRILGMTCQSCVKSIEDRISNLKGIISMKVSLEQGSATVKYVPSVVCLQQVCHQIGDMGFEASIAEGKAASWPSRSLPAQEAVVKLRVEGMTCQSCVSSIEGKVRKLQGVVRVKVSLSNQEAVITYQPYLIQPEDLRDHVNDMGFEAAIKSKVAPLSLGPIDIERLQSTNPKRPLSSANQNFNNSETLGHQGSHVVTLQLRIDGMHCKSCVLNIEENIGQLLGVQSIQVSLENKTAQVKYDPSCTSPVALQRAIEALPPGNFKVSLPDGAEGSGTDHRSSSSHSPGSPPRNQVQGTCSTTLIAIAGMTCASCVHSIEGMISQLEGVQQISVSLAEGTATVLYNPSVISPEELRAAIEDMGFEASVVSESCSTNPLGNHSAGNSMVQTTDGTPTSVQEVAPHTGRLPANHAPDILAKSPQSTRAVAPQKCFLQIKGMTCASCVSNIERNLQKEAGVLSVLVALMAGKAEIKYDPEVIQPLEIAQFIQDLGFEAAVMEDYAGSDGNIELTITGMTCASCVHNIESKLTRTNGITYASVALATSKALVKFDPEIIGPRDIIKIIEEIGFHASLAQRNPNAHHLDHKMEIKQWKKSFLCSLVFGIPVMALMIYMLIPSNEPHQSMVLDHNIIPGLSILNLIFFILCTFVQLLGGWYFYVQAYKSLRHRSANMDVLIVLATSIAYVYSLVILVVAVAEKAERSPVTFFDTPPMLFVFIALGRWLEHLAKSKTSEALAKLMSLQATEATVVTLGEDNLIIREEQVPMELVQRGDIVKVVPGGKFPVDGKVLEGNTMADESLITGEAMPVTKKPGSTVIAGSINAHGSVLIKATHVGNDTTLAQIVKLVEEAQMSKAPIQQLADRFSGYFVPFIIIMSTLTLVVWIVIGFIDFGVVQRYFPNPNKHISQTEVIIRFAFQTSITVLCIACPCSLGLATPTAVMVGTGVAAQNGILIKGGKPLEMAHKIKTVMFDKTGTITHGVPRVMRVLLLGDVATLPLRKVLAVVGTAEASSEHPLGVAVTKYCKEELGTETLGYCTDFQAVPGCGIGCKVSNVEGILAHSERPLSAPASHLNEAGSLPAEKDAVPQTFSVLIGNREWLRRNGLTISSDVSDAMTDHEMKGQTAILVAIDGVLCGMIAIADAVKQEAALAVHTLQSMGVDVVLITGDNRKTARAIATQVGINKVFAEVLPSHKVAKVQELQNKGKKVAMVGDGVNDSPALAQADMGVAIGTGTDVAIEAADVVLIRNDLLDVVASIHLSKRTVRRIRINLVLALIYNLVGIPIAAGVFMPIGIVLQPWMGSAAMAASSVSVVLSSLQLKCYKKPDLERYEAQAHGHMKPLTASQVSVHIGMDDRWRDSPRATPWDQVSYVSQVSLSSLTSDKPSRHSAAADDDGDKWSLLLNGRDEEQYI
Chain of UniProt P30043 (P30043 whole entry, looked up): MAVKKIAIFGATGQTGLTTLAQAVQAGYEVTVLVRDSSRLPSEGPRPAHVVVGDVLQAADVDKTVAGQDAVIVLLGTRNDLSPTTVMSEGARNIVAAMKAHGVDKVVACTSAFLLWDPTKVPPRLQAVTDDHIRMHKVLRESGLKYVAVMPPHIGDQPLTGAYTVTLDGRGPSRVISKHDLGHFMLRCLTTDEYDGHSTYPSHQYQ
Chain of UniProt P21283 (P21283 whole entry, looked up): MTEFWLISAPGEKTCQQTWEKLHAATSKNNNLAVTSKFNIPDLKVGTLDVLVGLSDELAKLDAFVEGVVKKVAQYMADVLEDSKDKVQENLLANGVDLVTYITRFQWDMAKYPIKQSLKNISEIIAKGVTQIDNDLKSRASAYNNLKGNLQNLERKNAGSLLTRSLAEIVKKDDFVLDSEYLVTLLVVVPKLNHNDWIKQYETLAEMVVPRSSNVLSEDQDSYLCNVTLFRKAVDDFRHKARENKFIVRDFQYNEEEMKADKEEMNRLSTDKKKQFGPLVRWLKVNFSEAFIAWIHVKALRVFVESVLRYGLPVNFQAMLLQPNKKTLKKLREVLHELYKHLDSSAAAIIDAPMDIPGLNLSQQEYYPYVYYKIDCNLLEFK
Chain of UniProt Q9BTE6 (Q9BTE6 whole entry, looked up): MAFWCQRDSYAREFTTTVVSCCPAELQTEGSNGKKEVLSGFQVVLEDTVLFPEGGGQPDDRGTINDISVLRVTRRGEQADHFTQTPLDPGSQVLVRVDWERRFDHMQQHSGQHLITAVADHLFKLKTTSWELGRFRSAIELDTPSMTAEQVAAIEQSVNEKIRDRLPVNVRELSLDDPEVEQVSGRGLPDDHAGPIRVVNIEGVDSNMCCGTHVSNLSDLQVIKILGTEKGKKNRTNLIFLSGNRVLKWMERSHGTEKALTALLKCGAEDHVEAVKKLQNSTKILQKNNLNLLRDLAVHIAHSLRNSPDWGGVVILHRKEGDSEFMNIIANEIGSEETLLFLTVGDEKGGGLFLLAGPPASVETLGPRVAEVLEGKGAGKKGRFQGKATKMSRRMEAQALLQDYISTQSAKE
Chain of UniProt P52895 (P52895 whole entry, looked up): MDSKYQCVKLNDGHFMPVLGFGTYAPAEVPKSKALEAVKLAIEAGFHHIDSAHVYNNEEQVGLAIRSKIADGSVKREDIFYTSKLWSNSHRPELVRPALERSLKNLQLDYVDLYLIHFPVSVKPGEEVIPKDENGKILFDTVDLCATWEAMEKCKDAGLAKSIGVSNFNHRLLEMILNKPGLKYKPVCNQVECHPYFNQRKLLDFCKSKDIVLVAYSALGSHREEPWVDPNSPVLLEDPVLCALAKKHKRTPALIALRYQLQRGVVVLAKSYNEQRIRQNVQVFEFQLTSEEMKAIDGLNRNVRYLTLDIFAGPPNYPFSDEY
Chain of UniProt P35611 (P35611 whole entry, looked up): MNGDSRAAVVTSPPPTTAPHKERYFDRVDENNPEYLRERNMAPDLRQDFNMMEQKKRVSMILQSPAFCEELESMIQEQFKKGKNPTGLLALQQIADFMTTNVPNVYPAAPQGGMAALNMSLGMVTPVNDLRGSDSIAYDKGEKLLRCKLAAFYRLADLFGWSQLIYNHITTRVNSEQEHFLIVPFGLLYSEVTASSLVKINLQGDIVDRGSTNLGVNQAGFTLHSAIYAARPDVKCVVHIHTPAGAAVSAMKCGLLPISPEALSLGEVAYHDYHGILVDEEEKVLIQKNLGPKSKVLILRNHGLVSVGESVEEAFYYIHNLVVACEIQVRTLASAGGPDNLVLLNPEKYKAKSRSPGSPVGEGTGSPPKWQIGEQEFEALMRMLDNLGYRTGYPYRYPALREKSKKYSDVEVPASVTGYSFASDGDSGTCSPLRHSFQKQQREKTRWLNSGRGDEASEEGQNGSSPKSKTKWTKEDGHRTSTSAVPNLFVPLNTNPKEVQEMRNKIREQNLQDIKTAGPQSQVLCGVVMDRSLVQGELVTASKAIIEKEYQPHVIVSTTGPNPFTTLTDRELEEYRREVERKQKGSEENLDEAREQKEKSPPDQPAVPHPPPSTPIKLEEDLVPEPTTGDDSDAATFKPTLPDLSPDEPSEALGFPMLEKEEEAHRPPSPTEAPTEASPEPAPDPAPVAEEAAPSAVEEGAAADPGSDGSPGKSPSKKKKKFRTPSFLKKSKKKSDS
Chain of UniProt Q92685 (Q92685 whole entry, looked up): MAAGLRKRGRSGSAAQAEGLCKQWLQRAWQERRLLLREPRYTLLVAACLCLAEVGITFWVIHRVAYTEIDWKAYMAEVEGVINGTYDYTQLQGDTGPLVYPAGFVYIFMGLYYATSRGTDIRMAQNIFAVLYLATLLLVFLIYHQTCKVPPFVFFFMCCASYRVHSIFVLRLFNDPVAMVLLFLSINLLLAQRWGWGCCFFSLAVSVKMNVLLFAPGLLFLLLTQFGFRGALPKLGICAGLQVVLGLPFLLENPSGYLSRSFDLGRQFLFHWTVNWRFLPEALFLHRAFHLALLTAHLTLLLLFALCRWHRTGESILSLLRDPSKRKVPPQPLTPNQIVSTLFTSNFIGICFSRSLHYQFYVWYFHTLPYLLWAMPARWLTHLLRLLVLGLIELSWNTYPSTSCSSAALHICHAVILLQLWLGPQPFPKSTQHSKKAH

Row | Target | log2 fold change (erlotinib) | log2 fold change [1] | log2 fold change [2] | log2 fold change [3] | log2 fold change [4] | log2 fold change [5] | log2 fold change [6] | log2 fold change [7] | log2 fold change [8] | log2 fold change [9] | log2 fold change (IRAK-1-4 Inhibitor I) | log2 fold change (ibrutinib) | log2 fold change [10] | log2 fold change (ralimetinib) | log2 fold change [11] | log2 fold change [12] | log2 fold change [13] | log2 fold change (pinometostat) | log2 fold change [14] | log2 fold change [15]
1 | AARSD1 isoform 3 (UniProt Q9BTE6) | 0.05 | -0.736 (active) | 0.113 | -0.014 | -0.027 | 0.008 | -0.015 | 0.053 | -0.006 | -0.086 | 0.002 | -0.074 | 0.029 | -0.038 | -0.017 | -0.177 | 0.069 | -0.01 | -0.027 | -0.126
2 | AKR1C2 (UniProt P52895) | 0.07 | 0.014 | -0.101 | -0.092 | 0.001 | 0.085 | 0.292 | -0.038 | 0.044 | -0.028 | -0.218 | 0.006 | -0.043 | -0.015 | 0.099 | -0.16 | -0.043 | 0.049 | 0.008 | -0.063
3 | ATP7B (UniProt P35670) | -0.005 | 0.073 | -0.037 | 0.051 | 0.119 | 0.01 | 0.077 | -0.009 | -0.075 | -0.052 | -0.022 | -0.033 | 0.077 | 0.043 | 0.003 | 0.011 | 0.015 | 0.056 | -0.124 | 0.061
4 | ADD1 isoform 3 (UniProt P35611) | 0.041 | 0.018 | -0.013 | -0.022 | 0.071 | 0.004 | -0.08 | -0.018 | -0.018 | 0.023 | 0.048 | 0.011 | -0.274 (active) | -0.068 | -0.008 | 0.038 | -0.003 | -0.001 | -0.004 | 0.008
5 | BLVRB (UniProt P30043) | 0.03 | 0.112 | 0.237 (active) | -0.031 | -0.015 | 0.072 | 0.042 | 0.014 | 0.001 | 0.056 | 0.075 | 0.037 | 0.154 | 0.056 | -0.019 | -0.048 | -0.037 | -0.005 | -0.046 | 0.059
6 | ARFGEF1 (UniProt Q9Y6D6) | 0.016 | 0.025 | 0.03 | -0.03 | 0.016 | 0.015 | 0.101 | 0.051 | -0.013 | 0.043 | 0.016 | -0.061 | 0.036 | 0.132 | -0.018 | 0.051 | -0.019 | 0.001 | -0.065 | 0.07
7 | ATP6V1C1 (UniProt P21283) | -0.103 | 0.02 | -0.135 | -0.021 | -0.011 | 0.046 | -0.244 | 0.045 | -0.067 | -0.227 | -0.102 | -0.041 | -0.074 | 0.036 | 0.039 | -0.008 | 0.052 | 0.068 | 0.032 | -0.037
8 | ALG3 (UniProt Q92685) | 0.024 | 0.127 | 0.07 | -0.081 | 0.03 | -0.002 | 0.022 | -0.011 | -0.133 | 0.103 | -0.081 | -0.022 | -0.08 | -0.08 | -0.034 | -0.267 | -0.038 | -0.075 | -0.037 | -0.045
